Data reported in the supplement of paper PMC8728848.
Shown is part of a subset that was picked to be rich in the strongest signals.

Tests used:
Assay in all cases: glycan array binding signal (z-score within array); higher = stronger binding
Details in all cases: glycan notation: IUPAC condensed, linker removed
[1] = molecular target: Fuc(a1-2)Gal(b1-3)GalNAc(a1-3)[Fuc(a1-2)]Gal(b1-4)GlcNAc
Procedure, shortened: (§1)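 Arrays were curated from the Consortium for Functional Glycomics database, 3228 in total, and kept only where the protein sequence was available. Binding is expressed as a within-array Z-score. This score was averaged across arrays of the same protein sequence at different concentrations or buffers and across linkers, and negative values can be read as non-binding.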

[2] = molecular target: Fuc(a1-2)Gal(b1-3)GlcNAc(b1-3)[Gal(b1-4)GlcNAc(b1-6)]Gal(b1-4)Glc
Procedure, shortened: as §1

[3] = molecular target: Fuc(a1-2)Gal(b1-3)[Fuc(a1-4)]GlcNAc(b1-2)Man(a1-3)[Fuc(a1-2)Gal(b1-3)[Fuc(a1-4)]GlcNAc(b1-2)Man(a1-3)]Man(b1-4)GlcNAc(b1-4)GlcNAc
Procedure, shortened: as §1

[4] = molecular target: Fuc(a1-2)Gal(b1-4)Glc
Procedure, shortened: as §1

[5] = molecular target: Fuc(a1-2)Gal(b1-4)GlcNAc(b1-6)GalNAc
Procedure, shortened: as §1

[6] = molecular target: Fuc(a1-2)Gal(b1-4)[Fuc(a1-3)]GlcNAc
Procedure, shortened: as §1

[7] = molecular target: Fuc(a1-2)Gal3S(b1-4)GlcNAc
Procedure, shortened: as §1

[8] = molecular target: Fuc(a1-2)[GalNAc(a1-3)]Gal(b1-4)GlcNAc(b1-2)Man(a1-3)[Fuc(a1-2)[GalNAc(a1-3)]Gal(b1-4)GlcNAc(b1-2)Man(a1-6)]Man(b1-4)GlcNAc(b1-4)[Fuc(a1-6)]GlcNAc
Procedure, shortened: as §1

[9] = molecular target: Fuc(a1-2)[GalNAc(a1-3)]Gal(b1-4)GlcNAc(b1-3)Gal(b1-4)GlcNAc
Procedure, shortened: as §1

[10] = molecular target: Fuc(a1-2)[GalNAc(a1-3)]Gal(b1-4)[Fuc(a1-3)]GlcNAc
Procedure, shortened: as §1

[11] = molecular target: Fuc(a1-3)[Gal(b1-4)]GlcNAc(b1-3)Gal(b1-4)[Fuc(a1-3)]GlcNAc
Procedure, shortened: as §1

[12] = molecular target: Fuc(a1-3)[Gal(b1-4)]GlcNAc6S
Procedure, shortened: as §1

[13] = molecular target: Gal(a1-3)Gal(b1-3)GlcNAc(b1-2)Man
Procedure, shortened: as §1

[14] = molecular target: Gal(b1-3)GlcNAc(a1-3)Gal(b1-4)GlcNAc
Procedure, shortened: as §1

[15] = molecular target: Gal(b1-3)GlcNAc(b1-3)Gal(b1-4)GlcNAc
Procedure, shortened: as §1

[16] = molecular target: Gal(b1-4)GlcNAc(b1-3)Gal(b1-3)GlcNAc
Procedure, shortened: as §1

[17] = molecular target: Gal(b1-4)GlcNAc(b1-3)Gal(b1-4)GlcNAc(b1-3)Gal(b1-4)GlcNAc(b1-3)Gal(b1-4)GlcNAc(b1-3)Gal(b1-4)GlcNAc(b1-2)Man(a1-3)[Gal(b1-4)GlcNAc(b1-3)Gal(b1-4)GlcNAc(b1-3)Gal(b1-4)GlcNAc(b1-3)Gal(b1-4)GlcNAc(b1-3)Gal(b1-4)GlcNAc(b1-2)Man(a1-6)]Man(b1-4)GlcNAc(b1-4)[Fuc(a1-6)]GlcNAc
Procedure, shortened: as §1

[18] = molecular target: Gal(b1-4)GlcNAc(b1-3)Gal(b1-4)[Fuc(a1-3)]GlcNAc(b1-3)Gal(b1-4)[Fuc(a1-3)]GlcNAc
Procedure, shortened: as §1

[19] = molecular target: Gal3S(b1-3)[Fuc(a1-4)]GlcNAc
Procedure, shortened: as §1

[20] = molecular target: Gal4S(b1-4)GlcNAc
Procedure, shortened: as §1

[21] = molecular target: Gal6S(b1-4)GlcNAc
Procedure, shortened: as §1

[22] = molecular target: GalNAc(a1-3)GalNAc(b1-3)Gal(a1-4)Gal(b1-4)GlcNAc
Procedure, shortened: as §1

[23] = molecular target: GalNAc(b1-4)GlcNAc
Procedure, shortened: as §1

[24] = molecular target: GalNAc(b1-4)GlcNAc(b1-2)Man(a1-3)[GalNAc(b1-4)GlcNAc(b1-2)Man(a1-6)]Man(b1-4)GlcNAc(b1-4)GlcNAc
Procedure, shortened: as §1

[25] = molecular target: GalNAc3S(b1-4)GlcNAc3S
Procedure, shortened: as §1

[26] = molecular target: Glc(a1-6)Glc(a1-6)Glc
Procedure, shortened: as §1

[27] = molecular target: GlcNAc(b1-2)Gal(b1-3)GalNAc
Procedure, shortened: as §1

[28] = molecular target: GlcNAc(b1-2)[GlcNAc(b1-4)]Man(a1-3)[GlcNAc(b1-2)Man(a1-6)]Man(b1-4)GlcNAc(b1-4)GlcNAc
Procedure, shortened: as §1

[29] = molecular target: GlcNAc(b1-3)Gal(b1-4)GlcNAc(b1-3)Gal(b1-4)GlcNAc(b1-3)Gal(b1-4)GlcNAc(b1-3)Gal(b1-4)GlcNAc(b1-2)Man(a1-3)[GlcNAc(b1-3)Gal(b1-4)GlcNAc(b1-3)Gal(b1-4)GlcNAc(b1-3)Gal(b1-4)GlcNAc(b1-3)Gal(b1-4)GlcNAc(b1-2)Man(a1-6)]Man(b1-4)GlcNAc(b1-4)[Fuc(a1-6)]GlcNAc
Procedure, shortened: as §1

[30] = molecular target: GlcNAc(b1-3)Gal(b1-4)GlcNAc(b1-3)Gal(b1-4)GlcNAc(b1-3)GalNAc
Procedure, shortened: as §1

[31] = molecular target: GalNAc(b1-6)GalNAc
Procedure, shortened: as §1

[32] = molecular target: GalNAc6S(b1-4)GlcNAc
Procedure, shortened: as §1

[33] = molecular target: Glc(a1-4)Glc(a1-4)Glc(a1-4)Glc
Procedure, shortened: as §1

[34] = molecular target: Glc(b1-6)Glc
Procedure, shortened: as §1

[35] = molecular target: GlcNAc(a1-4)Gal(b1-3)GlcNAc
Procedure, shortened: as §1

[36] = molecular target: GlcNAc(a1-4)Gal(b1-4)GlcNAc(b1-3)Gal(b1-4)[Fuc(a1-3)]GlcNAc(b1-3)Gal(b1-4)[Fuc(a1-3)]GlcNAc
Procedure, shortened: as §1

[37] = molecular target: GlcNAc(b1-3)Gal(b1-4)GlcNAc
Procedure, shortened: as §1

[38] = molecular target: GlcNAc(b1-3)Gal(b1-4)GlcNAc(b1-2)Man(a1-3)[GlcNAc(b1-3)Gal(b1-4)GlcNAc(b1-2)Man(a1-6)]Man(b1-4)GlcNAc(b1-4)GlcNAc
Procedure, shortened: as §1

[39] = molecular target: GlcNAc(b1-3)Gal(b1-4)GlcNAc(b1-3)Gal(b1-4)GlcNAc(b1-2)[GlcNAc(b1-3)Gal(b1-4)GlcNAc(b1-3)Gal(b1-4)GlcNAc(b1-6)]Man(a1-6)[GlcNAc(b1-3)Gal(b1-4)GlcNAc(b1-3)Gal(b1-4)GlcNAc(b1-2)Man(a1-3)]Man(b1-4)GlcNAc(b1-4)[Fuc(a1-6)]GlcNAc
Procedure, shortened: as §1

[40] = molecular target: Kdn(a2-3)Gal(b1-3)GalNAc
Procedure, shortened: as §1

[41] = molecular target: Neu5Ac(a2-3)Gal(b1-4)GlcNAc(b1-3)Gal(b1-3)GlcNAc
Procedure, shortened: as §1

[42] = molecular target: Neu5Ac(a2-3)Gal(b1-4)GlcNAc(b1-3)Gal(b1-4)GlcNAc(b1-2)Man(a1-3)[Neu5Ac(a2-3)Gal(b1-4)GlcNAc(b1-3)Gal(b1-4)GlcNAc(b1-2)Man(a1-6)]Man(b1-4)GlcNAc(b1-4)GlcNAc
Procedure, shortened: as §1

[43] = molecular target: Neu5Ac(a2-3)Gal(b1-4)[Fuc(a1-3)]GlcNAc(b1-2)Man
Procedure, shortened: as §1

[44] = molecular target: Neu5Ac(a2-3)Gal(b1-4)[Fuc(a1-3)]GlcNAc(b1-3)Gal(b1-4)GlcNAc
Procedure, shortened: as §1

[45] = molecular target: Neu5Ac(a2-6)Gal(b1-4)GlcNAc(b1-2)Man(a1-3)[Neu5Ac(a2-3)Gal(b1-4)GlcNAc(b1-2)Man(a1-6)]Man(b1-4)GlcNAc(b1-4)GlcNAc
Procedure, shortened: as §1

[46] = molecular target: Neu5Ac(a2-6)Gal(b1-4)GlcNAc6S
Procedure, shortened: as §1

[47] = molecular target: Neu5Ac(a2-8)Neu5Ac
Procedure, shortened: as §1

[48] = molecular target: Neu5Ac(a2-8)Neu5Ac(a2-8)Neu5Ac
Procedure, shortened: as §1

[49] = molecular target: Neu5Ac9Ac(a2-6)Gal(b1-4)GlcNAc
Procedure, shortened: as §1

[50] = molecular target: Neu5Gc(a2-3)Gal(b1-4)GlcNAc
Procedure, shortened: as §1

[51] = molecular target: Neu5Gc(a2-3)Gal(b1-4)[Fuc(a1-3)]GlcNAc
Procedure, shortened: as §1

[52] = molecular target: Neu5Gc(a2-8)Neu5Ac(a2-3)Gal(b1-4)GlcNAc
Procedure, shortened: as §1

B1: EfCBM33A (Enterococcus faecalis), Q838S1 (protein)
chain: MKKSLLTIVLAFSFVLGGAALAPTVSEAHGYVASPGSRAFFGSSAGGNLNTNVGRAQWEPQSIEAPKNTFITGKLASAGVSGFEPLDEQTATRWHKTNITTGPLDITWNLTAQHRTASWDYYITKNGWNPNQPLDIKNFDKIASIDGKQEVPNKVVKQTINIPTDRKGYHVIYAVWGIGDTVNAFYQAIDVNIQ
[1]
  glycan array binding signal (z-score): -0.436
[2]
  glycan array binding signal (z-score): -0.026
[3]
  glycan array binding signal (z-score): 0.371
[4]
  glycan array binding signal (z-score): 0.342
[5]
  glycan array binding signal (z-score): 1.05
[6]
  glycan array binding signal (z-score): 0.633
[7]
  glycan array binding signal (z-score): 0.017
[8]
  glycan array binding signal (z-score): -0.321
[9]
  glycan array binding signal (z-score): 0.048
[10]
  glycan array binding signal (z-score): -1.09
[11]
  glycan array binding signal (z-score): 0.008
[12]
  glycan array binding signal (z-score): 0.882
[13]
  glycan array binding signal (z-score): 1.41
[14]
  glycan array binding signal (z-score): 0.358
[15]
  glycan array binding signal (z-score): 2.06
[16]
  glycan array binding signal (z-score): -0.608
[17]
  glycan array binding signal (z-score): 8.45
[18]
  glycan array binding signal (z-score): 0.067
[19]
  glycan array binding signal (z-score): 2.81
[20]
  glycan array binding signal (z-score): -1.18
[21]
  glycan array binding signal (z-score): 0.105
[22]
  glycan array binding signal (z-score): -0.606
[23]
  glycan array binding signal (z-score): 1.05
[24]
  glycan array binding signal (z-score): 3.54
[25]
  glycan array binding signal (z-score): 0.074
[26]
  glycan array binding signal (z-score): 0.821
[27]
  glycan array binding signal (z-score): -0.504
[28]
  glycan array binding signal (z-score): 0.123
[29]
  glycan array binding signal (z-score): 4.24
[30]
  glycan array binding signal (z-score): 0.242

B2: Vd7LysM (Verticillium dahliae) (protein)
chain: RRGPEPKYPPAAGTSSYCSYWVDYEGDKSCSRVLEDNVVVLKDFARWNPTVGADCSGIKAGNSYCVEAFGEPEPIEVTTTTRAATTTTQPTATTTTFANGIATPQPTQSGMVTNCNKFHWIAEGVSCSQVISFQKITLADFVKWNPSVKSDCSGMWAGVNVCVGVVGSSTDTAKPTTTAPSNGVVTPQPTQPSMVTNCNKFHWIAKGVTCQQVISYQKISLADFVKWNPSVLSDCSGMWAEVQVCVGVIGSTPTTLATTTTTAGNGVSTPLPTQPGMVTNCAKFHWVAKGVTCNQIYSFQKITLEQFVSYNPTVKSDCSGMQAEVQVCVGLIAGTTPTTTRPPTTTAPGNGVSTPQPTQPGMVTNCAKFHWVAKGVTCNQIYSFQKITLEQFVSFNPTVKSDCTGMQAEVNVCVGLIGGNPTPTQTGNGIATPTPIQPGMVSNCKKFHWIAQGVTCQQVISFQKITLADFVKWNTGVGSDCRTMWAETNVCVGV
[31]
  glycan array binding signal (z-score): 0.192
[32]
  glycan array binding signal (z-score): 0.22
[33]
  glycan array binding signal (z-score): 0.035
[34]
  glycan array binding signal (z-score): -1.06
[35]
  glycan array binding signal (z-score): -0.658
[36]
  glycan array binding signal (z-score): 1.23
[37]
  glycan array binding signal (z-score): 0.117
[38]
  glycan array binding signal (z-score): 2.67
[39]
  glycan array binding signal (z-score): 2.72
[40]
  glycan array binding signal (z-score): 3.09
[41]
  glycan array binding signal (z-score): 1.03
[42]
  glycan array binding signal (z-score): 2.5
[43]
  glycan array binding signal (z-score): -0.307
[44]
  glycan array binding signal (z-score): 0.427
[45]
  glycan array binding signal (z-score): 0.213
[46]
  glycan array binding signal (z-score): 0.8
[47]
  glycan array binding signal (z-score): -0.418
[48]
  glycan array binding signal (z-score): -0.119
[49]
  glycan array binding signal (z-score): 2.97
[50]
  glycan array binding signal (z-score): 0.306
[51]
  glycan array binding signal (z-score): 0.377
[52]
  glycan array binding signal (z-score): -0.354
